Laboratory results as given in PubChem BioAssay (Tox21).
Results filed as inconclusive are left out. Unmarked numbers belong to inactive results. Calls of active or inactive are those of the source. Calls follow the shape of the full dose curve. Square brackets hold non-standard residues; d marks the D form. Peptide text beside a SMILES is read from it. pGlu = O=C1CC[C@@H](C(=O)O)N1

Test: p53 small molecule agonists, cell-based qHTS assay with human liver microsomes (AID 1963577);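 also: p53 response element beta-lactamase reporter cells with liver microsomes plus NADPH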
Settings: HCT-116 p53RE-bla with human liver microsomes, ratio, 16 h; series mostly up to 66 µM; activation: at the top concentration
Excerpt: National Center for Advancing Translational Sciences [NCATS]
Division of Preclinical Innovation [DPI]
U.S. Environmental Protection Agency [EPA]
National Institutes of Environmental Health Sciences [NIEHS]
National Toxicology Program [NTP]
U.S. Food and Drug Administration [FDA]
p53, a tumor suppressor protein, is activated following cellular insult, including DNA damage and other cellular stresses. The activation of p53 regulates cell fate by inducing DNA repair, cell cycle arrest, apoptosis, or cellular senescence. The activation of p53, therefore, is a good indicator of DNA damage and other cellular stresses. […] The activation of the reporter gene under culture conditions can be detected by fluorescence intensity.
Tox21 Assay Protocol Summary:
The p53RE-bla cells were dispensed at 4,000cells/3ul/well in 1536-well black-clear bottom plates. After the assay plates were incubated at 37 C, 5% CO2 incubator for 5 hours, 23 nL of compounds dissolved in DMSO, positive controls or DMSO only was transferred to the assay plate. Following compound addition, 3 uL of human liver microsomes (XenoTech, Kansas City, KS) at final concentration of 0.5 mg/mL and 1uL of Beta-Nicotinamide adenine dinucleotide 2-phosphate (NADPH) at final concentration of 0.5 mg/mL were transferred to the assay plate. The plates were incubated at 37 C for 16 hours. 1 uL of LiveBLAzer detection mixture was added to each well and the plates were incubated at room temperature in the dark for 2 h.
% is scaled to controls: 0 for no effect and ±100 for the full control effect.

| Compound | activation | Potency |
| --- | --- | --- |
| CC(C)C1=CC2=CC[C@@H]3[C@](C)(CCC[C@@]3(C)C(=O)O)[C@H]2CC1 | -6.49% | – |
| CCCCCCCCCCCCCCCCN | 0.261% [at 30.3 µM] | – |
| CCCn1cc[n+](C)c1C | 0.347% | – |
| CN(C)CC/C=C1\c2ccccc2COc2ccccc21 | -10% [at 30.3 µM] | – |
| C=CC(=O)OCCn1c(=O)n(CCOC(=O)C=C)c(=O)n(CCOC(=O)C=C)c1=O | 0.175% | – |
| CCOc1ccc(O)cc1 | 2.94% | – |
| CC(C)NC(=O)c1ccc(C=O)cc1 | 0.663% [at 30.3 µM] | – |
| O=C1Nc2ccc(Cl)cc2[C@@](C#CC2CC2)(C(F)(F)F)O1 | 1.5% [at 30.3 µM] | – |
| COC(=O)[C@]1(C)CCC[C@@]2(C)[C@H]1CC=C1C=C(C(C)C)CC[C@@H]12 | 0.667% | – |
| CC(=O)O[Si](C)(OC(C)=O)OC(C)=O | -1.04% | – |
| O=S(=O)(O)c1cc(S(=O)(=O)O)c2ccc3c(S(=O)(=O)O)cc(S(=O)(=O)O)c4ccc1c2c43 | -0.621% [at 13.5 µM] | – |
| COc1ccc(C(=O)/C(Br)=C\C(=O)O)cc1 | -0.175% | – |
| CCC(C)(CN(C)C)OC(=O)c1ccccc1 (stereo not given) | 1.62% [at 30.3 µM] | – |
| N#CCCCC(C#N)CCC#N (stereo not given) | -1.51% | – |
| O[C@@H](c1cc(C(F)(F)F)nc2c(C(F)(F)F)cccc12)[C@H]1CCCCN1 | -17.6% [at 30.3 µM] | – |
| COC(=O)Nc1nc2ccc(C(=O)c3ccccc3)cc2[nH]1 | -11.9% [at 30.3 µM] | – |
| CN(C)Cc1cc(C(C)(C)C)c(O)c(C(C)(C)C)c1 | 1.03% | – |
| CC(=O)OC(OC(C)=O)c1ccc([N+](=O)[O-])o1 | -6.15% | – |
| CCNC(=O)[C@@H]1CCCN1C(=O)[C@H](CCCN=C(N)N)NC(=O)[C@H](CC(C)C)NC(=O)CNC(=O)[C@H](Cc1ccc(O)cc1)NC(=O)[C@H](CO)NC(=O)[C@H](Cc1c[nH]c2ccccc12)NC(=O)[C@H](Cc1cnc[nH]1)NC(=O)[C@@H]1CCC(=O)N1 ([pGlu]HWSYGLRP-NHEt) | -6.09% [at 30.3 µM] | – |
| COC(=O)/C=C/C(C)=C\C=C\C(C)=C\C=C\C=C(C)\C=C\C=C(C)\C=C\C(=O)O | 1.22% | – |

| Compound | activation | Potency |
| --- | --- | --- |
| CC/C=C\C/C=C\C/C=C\CCCCCCCC(=O)OC | 0.554% | – |
| CC(C)(C)c1ccc(C(=O)O)cc1 | 0.1% | – |
| C[C@@H](c1ncncc1F)C(O)(Cn1cncn1)c1ccc(F)cc1F (stereo not given in full) | -0.157% [at 30.3 µM] | – |
| CC(=O)CCc1ccc(OC(C)=O)cc1 | -0.782% | – |
| Brc1c(NC2=NCCN2)ccc2nccnc12 | -1.5% [at 30.3 µM] | – |
| CC(C)C(OC(=O)c1ccccc1)C(C)(C)COC(=O)c1ccccc1 (stereo not given) | 8.65% | – |
| CC1(C)CCC[C@]2(C)[C@H]3CC(=O)O[C@]3(C)CC[C@@H]12 | -10.2% | – |
| CCCCC(=O)O[C@]1(C(=O)CO)[C@@H](C)C[C@H]2[C@@H]3CCC4=CC(=O)C=C[C@]4(C)[C@@]3(F)[C@@H](O)C[C@@]21C | 3.71% | – |
| OCCOCC#CCOCCO | 3.37% | – |
| [O-][N+](=Nc1ccccc1)c1ccccc1 | -0.531% | – |
| O=[N+]([O-])c1cc(N(CCO)CCO)ccc1NCCO | – | inactive |
| [Cl][Bi]([Cl])([c]1ccccc1)([c]1ccccc1)[c]1ccccc1 | -6.62% | – |
| CCOC(=O)c1ccc(C2CCC(NC[C@H](O)COc3ccc(O)c(NS(C)(=O)=O)c3)CC2)cc1 (stereo not given in full) | -1.72% | – |
| O=[N+]([O-])c1ccc2ncccc2c1 | 2.1% | – |
| OC(CCN1CCCCC1)(c1ccccc1)C1CC2C=CC1C2 (stereo not given) | -0.147% [at 30.3 µM] | – |
| O=C(Nc1ccc(S(=O)(=O)N2CCOCC2)cc1)c1cc(Cl)ccc1NS(=O)(=O)c1ccc(Cl)s1 | -8.77% [at 30.3 µM] | – |
| NC(=O)CCCCC1CCSS1 (stereo not given) | 2.3% [at 30.3 µM] | – |
| Nc1ccc(N=Nc2ccc(N)cc2)cc1 | -8.2% [at 30.3 µM] | – |
| CC(C)C[C@H](NC(=O)[C@H](Cc1ccccc1)NC(=O)c1cnccn1)B(O)O | 0.18% [at 30.3 µM] | – |
| O=C(Cl)c1ccc(Cl)cc1Cl | 0.247% | – |
